Measured values taken from the supplement of paper PMC8728848.
This is one part of a sample in which the strongest signals are shown more often than they occur.

Legend:
Experiment in all cases: glycan array binding signal (z-score within array); higher = stronger binding
Details in all cases: glycan notation: IUPAC condensed, linker removed
[1] = target: GlcNAc(b1-3)Gal(b1-4)Glc
Outline: (§1)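 Glycan array data came from 3228 arrays in the Consortium for Functional Glycomics database, and only arrays with an available protein sequence were kept. Glycan names were put into IUPAC-condensed notation, and columns mapping to the same glycan were averaged. The binding signal is a within-array Z-score, averaged across arrays of one protein sequence run at different concentrations or buffers and across linkers. A negative Z-score can be read as non-binding.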

[2] = target: GlcNAc(b1-3)Gal(b1-4)GlcNAc(b1-3)Gal(b1-4)GlcNAc(b1-3)Gal(b1-4)GlcNAc(b1-2)[GlcNAc(b1-3)Gal(b1-4)GlcNAc(b1-3)Gal(b1-4)GlcNAc(b1-3)Gal(b1-4)GlcNAc(b1-6)]Man(a1-6)[GlcNAc(b1-3)Gal(b1-4)GlcNAc(b1-3)Gal(b1-4)GlcNAc(b1-3)Gal(b1-4)GlcNAc(b1-2)Man(a1-3)]Man(b1-4)GlcNAc(b1-4)[Fuc(a1-6)]GlcNAc
Outline: as §1

[3] = target: GlcNAc(b1-3)Gal(b1-4)GlcNAc(b1-6)[Gal(b1-3)]GalNAc
Outline: as §1

[4] = target: Kdn(a2-3)Gal(b1-3)GalNAc
Outline: as §1

[5] = target: Man(a1-3)[Man(a1-6)]Man
Outline: as §1

[6] = target: Man(a1-3)[Man(a1-6)]Man(a1-6)[Man(a1-3)]Man
Outline: as §1

[7] = target: Neu5Ac(a2-3)Gal(b1-3)GalNAc(b1-3)Gal(b1-4)GlcNAc
Outline: as §1

[8] = target: Neu5Ac(a2-3)Gal(b1-3)GlcNAc(b1-2)Man(a1-3)[Neu5Ac(a2-3)Gal(b1-3)GlcNAc(b1-2)Man(a1-6)]Man(b1-4)GlcNAc(b1-4)GlcNAc
Outline: as §1

[9] = target: Neu5Ac(a2-3)Gal(b1-3)[Fuc(a1-4)]GlcNAc
Outline: as §1

[10] = target: Neu5Ac(a2-3)Gal(b1-3)[Neu5Ac(a2-6)]GlcNAc(b1-3)[Fuc(a1-3)[Gal(b1-4)]GlcNAc(b1-6)]Gal(b1-4)Glc
Outline: as §1

[11] = target: Neu5Ac(a2-3)Gal(b1-4)Glc
Outline: as §1

[12] = target: Neu5Ac(a2-3)Gal(b1-4)GlcNAc(b1-2)Man
Outline: as §1

[13] = target: Neu5Ac(a2-3)Gal(b1-4)GlcNAc(b1-3)Gal(b1-4)GlcNAc(b1-2)Man(a1-3)[Neu5Ac(a2-3)Gal(b1-4)GlcNAc(b1-3)Gal(b1-4)GlcNAc(b1-2)Man(a1-6)]Man(b1-4)GlcNAc(b1-4)GlcNAc
Outline: as §1

[14] = target: Neu5Ac(a2-3)Gal(b1-4)GlcNAc(b1-3)Gal(b1-4)GlcNAc(b1-3)Gal(b1-4)GlcNAc
Outline: as §1

[15] = target: Neu5Ac(a2-3)Gal(b1-4)GlcNAc(b1-3)Gal(b1-4)GlcNAc(b1-3)Gal(b1-4)GlcNAc(b1-2)Man(a1-3)[Neu5Ac(a2-3)Gal(b1-4)GlcNAc(b1-3)Gal(b1-4)GlcNAc(b1-3)Gal(b1-4)GlcNAc(b1-2)Man(a1-6)]GalNAc
Outline: as §1

[16] = target: Neu5Ac(a2-3)Gal(b1-4)GlcNAc(b1-6)[Neu5Ac(a2-3)Gal(b1-3)]GalNAc
Outline: as §1

[17] = target: Neu5Ac(a2-3)Gal(b1-4)[Fuc(a1-3)]GlcNAc
Outline: as §1

[18] = target: Neu5Ac(a2-3)Gal6S(b1-4)[Fuc(a1-3)]GlcNAc
Outline: as §1

[19] = target: Neu5Ac(a2-6)Gal
Outline: as §1

[20] = target: Neu5Ac(a2-6)Gal(b1-4)GlcNAc(b1-2)Man(a1-6)[Gal(b1-4)GlcNAc(b1-2)Man(a1-3)]Man(b1-4)GlcNAc(b1-4)GlcNAc
Outline: as §1

[21] = target: Neu5Ac(a2-6)Gal(b1-4)GlcNAc(b1-2)[Neu5Ac(a2-6)Gal(b1-4)GlcNAc(b1-4)]Man(a1-3)[GlcNAc(b1-4)][Neu5Ac(a2-6)Gal(b1-4)GlcNAc(b1-2)[Neu5Ac(a2-6)Gal(b1-4)GlcNAc(b1-6)]Man(a1-6)]Man(b1-4)GlcNAc(b1-4)GlcNAc
Outline: as §1

[22] = target: Neu5Ac(a2-6)Gal(b1-4)GlcNAc(b1-3)Gal(b1-4)GlcNAc(b1-2)Man(a1-3)[Neu5Ac(a2-6)Gal(b1-4)GlcNAc(b1-3)Gal(b1-4)GlcNAc(b1-2)Man(a1-6)]GalNAc
Outline: as §1

[23] = target: Neu5Ac(a2-6)Gal(b1-4)GlcNAc(b1-3)Gal(b1-4)GlcNAc(b1-3)Gal(b1-4)GlcNAc
Outline: as §1

[24] = target: Neu5Ac(a2-6)Gal(b1-4)GlcNAc(b1-3)Gal(b1-4)GlcNAc(b1-3)Gal(b1-4)GlcNAc(b1-2)Man(a1-3)[Neu5Ac(a2-6)Gal(b1-4)GlcNAc(b1-3)Gal(b1-4)GlcNAc(b1-3)Gal(b1-4)GlcNAc(b1-2)Man(a1-6)]GalNAc
Outline: as §1

[25] = target: Neu5Ac(a2-6)Gal(b1-4)GlcNAc(b1-3)Gal(b1-4)GlcNAc(b1-3)[Neu5Ac(a2-6)Gal(b1-4)GlcNAc(b1-3)Gal(b1-4)GlcNAc(b1-6)]GalNAc
Outline: as §1

[26] = target: Neu5Ac(a2-6)Gal(b1-4)GlcNAc(b1-3)Gal(b1-4)[Fuc(a1-3)]GlcNAc(b1-3)Gal(b1-4)[Fuc(a1-3)]GlcNAc
Outline: as §1

[27] = target: Neu5Ac(a2-8)Neu5Ac(a2-8)Neu5Ac(a2-3)[Gal(b1-3)GalNAc(b1-4)]Gal(b1-4)Glc
Outline: as §1

[28] = target: Neu5Ac(b1-6)GalNAc
Outline: as §1

[29] = target: Neu5Gc(a2-8)Neu5Gc(a2-3)Gal(b1-4)GlcNAc(b1-3)Gal(b1-4)GlcNAc
Outline: as §1

B1: LTL (Lotus tetragonolobus), P19664 (protein)
chain: VSFNYTEFKDDGSLILQGDAKIWTDGRLAMPTDPLVNNPKTTRSAGRALYATPVPIWDSATGNVASFVTSFNFLFVIRELKYTPTDGLVFFLAPVGTEIPSGSTGGFLGIFDGSNGFNQFVAVEFDSYHNIWDPKSLRSSHVGIDVNSIMSLKAVNWNRVSGSLEKATIIYDSQTNILSVVMTSQNGQITTIYGTIDLKTVLPEKVSVGFSATTGNPEREKHDIYSWSFTSTLKEPEEQA
glycan array binding signal (z-score) [1]: -0.196
glycan array binding signal (z-score) [2]: 0.185
glycan array binding signal (z-score) [3]: -0.142
glycan array binding signal (z-score) [4]: 0.043
glycan array binding signal (z-score) [5]: -0.207
glycan array binding signal (z-score) [6]: 0.02
glycan array binding signal (z-score) [7]: -0.26
glycan array binding signal (z-score) [8]: -0.099
glycan array binding signal (z-score) [9]: 0.005
glycan array binding signal (z-score) [10]: -0.123
glycan array binding signal (z-score) [11]: -0.023
glycan array binding signal (z-score) [12]: 0.022
glycan array binding signal (z-score) [13]: 2.77
glycan array binding signal (z-score) [14]: -0.035
glycan array binding signal (z-score) [15]: 5.64
glycan array binding signal (z-score) [16]: -0.237
glycan array binding signal (z-score) [17]: -0.31
glycan array binding signal (z-score) [18]: 2.84
glycan array binding signal (z-score) [19]: -0.162
glycan array binding signal (z-score) [20]: -0.242
glycan array binding signal (z-score) [21]: -0.15
glycan array binding signal (z-score) [22]: 1.11
glycan array binding signal (z-score) [23]: -0.226
glycan array binding signal (z-score) [24]: 2.02
glycan array binding signal (z-score) [25]: 3.76
glycan array binding signal (z-score) [26]: -0.039
glycan array binding signal (z-score) [27]: 0.131
glycan array binding signal (z-score) [28]: -0.326
glycan array binding signal (z-score) [29]: -0.15
